Measured values as given in PubChem BioAssay (EPA / NIEHS).
Results filed as inconclusive are left out. Activity calls are given as the source filed them. Rule for the calls: active = hit-call score of the fitted dose curve at least 0.9, where 1 is the maximum; inactive = score below 0.9.

These molecules were tested on ABC Transporter (ABCB11), ABCB11 (gene 8647) (assay: CLD_ABCB11_24hr: CellzDirect (CLD) Gene Expression Assay for ABC Transporter (ABCB11) at 24 hours (AID 2283674)).
Experimental: CLD_24hr is a cell-based, multiplexed-readout assay that uses hepatocyte, a human liver primary cell, with measurements taken at 24 hours after chemical dosing in a 96-well plate.CLD_ABCB11_24hr is one of 16 assay component(s) measured or calculated from the CLD_24hr assay. It is designed to make measurements of mRNA induction, a form of inducible reporter, as detected with chemiluminescence signals by Quantitative Nuclease Protection Assay (qNPA) technology.Data from the assay component CLD_ABCB11_24hr was analyzed at the endpoint, CLD_ABCB11_24hr, in the positive analysis fitting direction relative to DMSO as the negative control and baseline of activity. Using a type of inducible reporter, gain-of-signal activity can be used to understand changes in the reporter gene as they relate to the gene ABCB11. Furthermore, this assay endpoint can be referred to as a primary readout. To generalize the intended target to other relatable targets, this assay endpoint is annotated to the transporter intended target family, where subfamily is ABC transporter.
Human hepatocyte cultures were treated daily for two consecutive days with fresh dosing solutions containing appropriate concentrations of the 320 ToxCast chemicals (chemical identities were blinded to CellzDirect and other ToxCast collaborators), vehicle control (0.2% DMSO), and positive control inducers as summarized in Table 1. Due to the large number of treatment groups and chemicals examined, the ToxCast chemicals were divided into two groups (spanning two independent cultures of hepatocytes from separate donor preparations (Hu778: ToxCast plates 1 and 2; Hu776: ToxCast plates 3 and 4). Each preparation of human hepatocyte cultures was treated with respective vehicle control, medium only control, set of six positive controls/reference chemicals for the five hepatic receptor pathways, and a subset of eight of the ToxCast chemicals (indoxacarb, pyrithiobac-sodium, norflurazon, cyhalofop-butyl, methomyl, thiram, acetochlor, and propiconazole). These replicate data, coupled with internal replicates designed within the blinded ToxCast chemical library, provided additional data to evaluate interindividual differences between hepatocyte preparations and their potential impact on chemical profiles.Cell morphology and integrity were evaluated using phase-contrast microscopy as an indicator of hepatocyte cell health (Tyson & Green, 1987). Cultures for each treatment group (i.e., media, vehicle [0.2% DMSO], positive control inducers [multiple concentrations], and the ToxCast chemicals [multiple concentrations]) were observed and cell morphology was assessed relative to vehicle control cultures at each harvest time point (0, 6, 24, or 48 h). […] Images were evaluated at the conclusion of the study to assess changes in cell integrity and account for the effects of chemical exposure on uncharacteristic changes in concentration-dependent gene expression profiles. The results from these determinations of apparent cytotoxicity were annotated (yes/no) alongside the corresponding qNPA data for reference.At the conclusion of each treatment period, hepatocyte cultures (96-well) were washed with 1 volume of HBSS, lysed by addition of 25 ul ArrayPlate lysis buffer (HTG, Tucson, AZ), and 70 ul/well of Denaturation Oil, denatured by incubation at 95C for 10 min, and frozen at approximately -70C until analysis by nuclease protection assay (qNPA) (Roberts et al., 2007). For qNPA analysis, cell lysates were thawed at 50C for approximately 30 min, qNPA probes were added, and samples were incubated at 95C for 10 min to begin the detection process by denaturing the target RNA, dissociating the duplexes and secondary structure hybridization. At the conclusion of the hybridization period, S1 nuclease reagent was added to each sample to digest all nonprotected nucleotides at 50C for 60-90 min. […]

| SMILES | outcome | AC50 |
| --- | --- | --- |
| CNC(=O)ON=C(C)SC | inactive |  |
| CC(C)=CC1C(C(=O)OCN2C(=O)C3=C(CCCC3)C2=O)C1(C)C (stereo not drawn) | inactive |  |
| CCC(=NOC/C=C/Cl)C1=C(O)CC(C2CCOCC2)CC1=O (stereo not drawn) | inactive |  |
| CN(C)[C@@H]1C(=O)C(C(N)=O)=C(O)[C@@]2(O)C(=O)C3=C(O)c4c(O)cccc4[C@@](C)(O)[C@H]3[C@H](O)[C@@H]12 | inactive |  |
| CON=C(C(=O)OC)c1ccccc1CON=C(C)c1cccc(C(F)(F)F)c1 | inactive |  |
| N#CSCSC#N | inactive |  |
| CC(=NC#N)N(C)Cc1ccc(Cl)nc1 | inactive |  |
| CCCCOC(=O)c1ccccc1C(=O)O | inactive |  |
| Cc1nn(-c2cc(NS(C)(=O)=O)c(Cl)cc2Cl)c(=O)n1C(F)F | inactive |  |
| CCOC(=O)CC(SP(=O)(OC)OC)C(=O)OCC (stereo not drawn) | inactive |  |
| CCOP(=S)(Oc1cnc(C(C)(C)C)nc1)OC(C)C (stereo not drawn) | inactive |  |
| CCOP(=S)(OCC)Oc1ccc2c(C)c(Cl)c(=O)oc2c1 | inactive |  |
| C#CC(C)(C)NC(=O)c1cc(Cl)cc(Cl)c1 | inactive |  |
| CCOP(=S)(OCC)SCCSCC | inactive |  |
| CCOP(=O)(SC(C)CC)N1CCSC1=O (stereo not drawn) | inactive |  |
| CN(C)NC(=O)CCC(=O)O | inactive |  |
| COc1cccc(C(=O)NN(C(=O)c2cc(C)cc(C)c2)C(C)(C)C)c1C | inactive |  |

| SMILES | outcome | AC50 |
| --- | --- | --- |
| CCCSP(=O)(OCC)SCCC | inactive |  |
| CC1(C(=O)Nc2ccc(O)c(Cl)c2Cl)CCCCC1 | inactive |  |
| CC1=NNC(=O)N(/N=C/c2cccnc2)C1 | inactive |  |
| S=C1NCCN1 | inactive |  |
| CSc1nnc(C(C)(C)C)c(=O)n1N | inactive |  |
| O=C(O)c1cc(Oc2ccc(C(F)(F)F)cc2Cl)ccc1[N+](=O)[O-] | inactive |  |
| C=C(C)[C@H]1Cc2c(ccc3c2O[C@@H]2COc4cc(OC)c(OC)cc4[C@@H]2C3=O)O1 | inactive |  |
| CCOP(=S)(OCC)OC(Cl)C(Cl)(Cl)Cl (stereo not drawn) | inactive |  |
| COc1cc(OC)nc(Sc2cccc(Cl)c2C(=O)O)n1 | inactive |  |
| CCCCOC(=O)[C@@H](C)Oc1ccc(Oc2ccc(C#N)cc2F)cc1 | inactive |  |
| CNC(=O)ON=C(SC)C(=O)N(C)C | inactive |  |
| CCCOc1nn(C(=O)NS(=O)(=O)c2ccccc2C(=O)OC)c(=O)n1C | inactive |  |
| CC[C@H](C)[C@H]1O[C@]2(C=C[C@@H]1C)C[C@@H]1C[C@@H](C/C=C(\C)[C@@H](O[C@H]3C[C@H](OC)[C@@H](O[C@H]4C[C@H](OC)[C@@H](NC)[C@H](C)O4)[C@H](C)O3)[C@@H](C)/C=C/C=C3\CO[C@@H]4[C@H](O)C(C)=C[C@@H](C(=O)O1)[C@]34O)O2 |  | 0.205 µM (active) |
| CCc1cccc(CC)c1N(COC)C(=O)CCl | inactive |  |
| CCOP(=O)(OCC)Oc1cc(C)nc(C(C)C)n1 | inactive |  |
| COP(=O)(OC)C(O)C(Cl)(Cl)Cl (stereo not drawn) | inactive |  |
